Outcome and AC50 data for seven molecules are collected here from PubChem BioAssay (EPA / NIEHS).

The source made the active and inactive calls. How the source made its calls: active means hit-call score of the fitted dose curve at least 0.9, where 1 is the maximum; inactive means score below 0.9.

Common to all, as to settings: mRNA level, 48 h; actives raise or lower the signal
Read-out in experiment [1]: Tumor necrosis factor receptor superfamily member 6 (Homo sapiens) (UniProt P25445)
Briefly: LTEA_HepaRG_FAS: Life Technologies and Expression Analysis (LTEA) Assay for Fas cell surface death receptor (FAS) using HepaRG (AID 2283447). Summed up:
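Differentiated human HepaRG cells, pre-cultured 48 h, were exposed in duplicate for 48 h to 8-point half-log concentrations (top 100 uM, 0.5% DMSO) in serum-free induction medium; FAS mRNA measured by qRT-PCR, normalized to ACTB/GAPDH/POLR2A, bidirectional fit versus DMSO.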

Read-out in experiment [2]: Fatty acid synthase (Homo sapiens) (UniProt P49327)
Briefly: LTEA_HepaRG_FASN: Life Technologies and Expression Analysis (LTEA) Assay for Fatty Acid Synthase (FASN) using HepaRG (AID 2283448). Put shortly:
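Transcript-level assay: HepaRG liver cells are treated for 48 h across an eight-point range topping at 100 uM, and FASN mRNA, normalized to three housekeeping genes, is compared with DMSO controls in both directions.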

Read-out in experiment [3]: Cyclin D2 (CCND2), CCND2 (gene 894)
The experiment can be described thus: LTEA_HepaRG_CCND2: Life Technologies and Expression Analysis (LTEA) Assay for Cyclin D2 (CCND2) using HepaRG (AID 2283449).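 Further: CCND2 transcript measured by TaqMan qRT-PCR and normalised to three housekeeping genes.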 Put shortly:
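Differentiated human HepaRG cells were exposed for 48 h in serum-free induction medium to eight half-log concentrations topping at 100 uM (0.5% DMSO vehicle). CCND2 mRNA was quantified by TaqMan qRT-PCR, normalised to ACTB, GAPDH and POLR2A, and fitted bidirectionally against DMSO.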

Read-out in experiment [4]: Cyclin Dependent Kinase Inhibitor 1A (CDKN1A), CDKN1A (gene 1026)
The experiment can be described thus: LTEA_HepaRG_CDKN1A: Life Technologies and Expression Analysis (LTEA) Assay for Cyclin Dependent Kinase Inhibitor 1A (CDKN1A) using HepaRG (AID 2283450). Summed up: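 HepaRG, 48 h dosing, 8-pt half-log series from 100 uM top, 0.5% DMSO vehicle, duplicates. Readout: TaqMan qRT-PCR of CDKN1A transcript, housekeeping-normalized (ACTB, GAPDH, POLR2A). Up/down curve fit relative to DMSO.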

Read-out in experiment [5]: Cyclin D1 (CCND1), CCND1 (gene 595)
Briefly: LTEA_HepaRG_CCND1: Life Technologies and Expression Analysis (LTEA) Assay for Cyclin D1 (CCND1) using HepaRG (AID 2283451). Summed up: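 qRT-PCR (Fluidigm 96.96 array) read-out of transcript level, housekeeping-normalized (ACTB/GAPDH/POLR2A). HepaRG cells, 48 h chemical exposure, 8-point half-log series from 100 uM, 0.5% DMSO vehicle; gain or loss relative to DMSO baseline.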

Read-out in experiment [6]: catalase (CAT), CAT (gene 847)
The experiment can be described thus: LTEA_HepaRG_CAT: Life Technologies and Expression Analysis (LTEA) Assay for catalase (CAT) using HepaRG (AID 2283452). Summed up: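 Differentiated HepaRG cells in serum-free induction medium were dosed 48 h in duplicate, eight half-log concentrations from 100 uM in 0.5% DMSO. Transcript measured by TaqMan qRT-PCR, normalised to ACTB/GAPDH/POLR2A, fitted bidirectionally against DMSO.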

Read-out in experiment [7]: flavin-containing dimethylaniline monooxygenases 3 (FMO3), FMO3 (gene 2328)
Briefly: LTEA_HepaRG_FMO3: Life Technologies and Expression Analysis (LTEA) Assay for flavin-containing dimethylaniline monooxygenases 3 (FMO3) using HepaRG (AID 2283453). Put shortly: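 HepaRG, 48 h exposure, 8-pt half-log series from 100 uM, 0.5% DMSO vehicle, duplicates; FMO3 transcript by Fluidigm TaqMan qRT-PCR, housekeeping-normalized; gain/loss fit vs DMSO.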

Read-out in experiment [8]: Cytochrome P450 (CYP1A1), CYP1A1 (gene 1543)
The experiment can be described thus: LTEA_HepaRG_CYP1A1: Life Technologies and Expression Analysis (LTEA) Assay for Cytochrome P450 (CYP1A1) using HepaRG (AID 2283454). Put shortly:
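qRT-PCR read-out: CYP1A1 transcript normalized to three housekeeping genes, fitted bidirectionally against 0.5% DMSO vehicle baseline. Human HepaRG cells, 48 h chemical exposure, 8-point half-log series topping at 100 uM.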

Read-out in experiment [9]: CFLAR gene, CFLAR (gene 8837)
Briefly: LTEA_HepaRG_CFLAR: Life Technologies and Expression Analysis (LTEA) Assay for CFLAR gene using HepaRG (AID 2283455). Put shortly:
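HepaRG cells were plated for 48 h, switched to serum-free induction medium, then exposed in duplicate for 48 h to 8 concentrations (top 100 uM, half-log steps, 0.5% DMSO). CFLAR mRNA was measured by qRT-PCR, normalized to ACTB, GAPDH and POLR2A.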

Read-out in experiment [10]: Forkhead box O1 (FOXO1), FOXO1 (gene 2308)
Briefly: LTEA_HepaRG_FOXO1: Life Technologies and Expression Analysis (LTEA) Assay for Forkhead box O1 (FOXO1) using HepaRG (AID 2283456). Put shortly:
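Differentiated human HepaRG cells in serum-free induction medium were exposed in duplicate for 48 h to eight half-log concentrations (top 100 uM, 0.5% DMSO). FOXO1 mRNA was measured by TaqMan qRT-PCR, normalised to ACTB, GAPDH and POLR2A, and fitted bidirectionally against DMSO.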

Read-out in experiment [11]: growth arrest and DNA damage 45 (GADD45A), GADD45A (gene 1647)
The experiment can be described thus: LTEA_HepaRG_GADD45A: Life Technologies and Expression Analysis (LTEA) Assay for growth arrest and DNA damage 45 (GADD45A) using HepaRG (AID 2283458). Summed up: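 Human HepaRG liver cells are treated in duplicate for 48 h with chemicals in 0.5% DMSO, highest concentration 100 uM. Expression is read by qRT-PCR and analyzed in both directions against vehicle.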

Read-out in experiment [12]: Forkhead box O3 (FOXO3), FOXO3 (gene 2309)
The experiment can be described thus: LTEA_HepaRG_FOXO3: Life Technologies and Expression Analysis (LTEA) Assay for Forkhead box O3 (FOXO3) using HepaRG (AID 2283459). Summed up: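 Differentiated human HepaRG cells in serum-free induction medium were exposed in duplicate for 48 h to eight half-log concentrations up to 100 uM in 0.5% DMSO. FOXO3 mRNA was quantified by qRT-PCR, normalized to ACTB, GAPDH and POLR2A, with bidirectional fitting versus DMSO.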

Read-out in experiment [13]: ABC Transporter (ABCB1), ABCB1 (gene 5243)
Briefly: LTEA_HepaRG_ABCB1: Life Technologies and Expression Analysis (LTEA) Assay for ABC Transporter (ABCB1) using HepaRG (AID 2283460). Summed up: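 Differentiated human HepaRG cells, plated 48 h then switched to serum-free induction medium, were exposed in duplicate to eight half-log concentrations up to 100 uM in 0.5% DMSO for 48 h. ABCB1 mRNA was measured by TaqMan qRT-PCR, normalized to ACTB/GAPDH/POLR2A.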

Read-out in experiment [14]: growth arrest and DNA damage 45 (GADD45B), GADD45B (gene 4616)
The experiment can be described thus: LTEA_HepaRG_GADD45B: Life Technologies and Expression Analysis (LTEA) Assay for growth arrest and DNA damage 45 (GADD45B) using HepaRG (AID 2283461). Put shortly: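 qRT-PCR read-out (Fluidigm TaqMan, housekeeping-normalized) of mRNA change in human HepaRG cells after 48 h chemical exposure; 8-point curve, top 100 uM, half-log steps, 0.5% DMSO vehicle; gain or loss fitted relative to DMSO baseline.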

Read-out in experiment [15]: ABC Transporter (ABCC3), ABCC3 (gene 8714)
The experiment can be described thus: LTEA_HepaRG_ABCC3: Life Technologies and Expression Analysis (LTEA) Assay for ABC Transporter (ABCC3) using HepaRG (AID 2283462). Put shortly:
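qRT-PCR read-out of ABCC3 transcript, normalized to three housekeeping genes (ACTB, GAPDH, POLR2A), after 48 h chemical exposure of human HepaRG cells. Eight half-log concentrations, highest 100 uM, in 0.5% DMSO; gain or loss fitted relative to DMSO baseline.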

Read-out in experiment [16]: Broad substrate specificity ATP-binding cassette transporter ABCG2 (Homo sapiens) (UniProt Q9UNQ0)
The experiment can be described thus: LTEA_HepaRG_ABCG2: Life Technologies and Expression Analysis (LTEA) Assay for ABC Transporter (ABCG2) using HepaRG (AID 2283465). Summed up:
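Differentiated HepaRG cells in serum-free induction medium were exposed for 48 h, in duplicate, to eight half-log concentrations up to 100 uM in 0.5% DMSO. ABCG2 mRNA was measured by TaqMan qRT-PCR, normalized to ACTB, GAPDH and POLR2A, and fitted bidirectionally versus DMSO.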

Read-out in experiment [17]: ATP-citrate lyase (ACLY), ACLY (gene 47)
Briefly: LTEA_HepaRG_ACLY: Life Technologies and Expression Analysis (LTEA) Assay for ATP-citrate lyase (ACLY) using HepaRG (AID 2283466). Put shortly: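 Differentiated human HepaRG cells in serum-free induction medium exposed 48 h, in duplicate, to eight half-log concentrations from 100 uM top in 0.5% DMSO; ACLY mRNA measured by qRT-PCR, normalized to ACTB, GAPDH, POLR2A, fitted bidirectionally versus DMSO.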

Read-out in experiment [18]: ABC Transporter (ABCC2), ABCC2 (gene 1244)
The experiment can be described thus: LTEA_HepaRG_ABCC2: Life Technologies and Expression Analysis (LTEA) Assay for ABC Transporter (ABCC2) using HepaRG (AID 2283464). Put shortly:
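qRT-PCR (TaqMan, Fluidigm array) read-out of ABCC2 mRNA, normalized to three housekeeping genes. Differentiated HepaRG cells were treated 48 h in serum-free induction medium with 8-point half-log series from 100 uM in 0.5% DMSO; curves fitted bidirectionally relative to DMSO.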

Read-out in experiment [19]: ABC Transporter (ABCB11), ABCB11 (gene 8647)
Briefly: LTEA_HepaRG_ABCB11: Life Technologies and Expression Analysis (LTEA) Assay for ABC Transporter (ABCB11) using HepaRG (AID 2283463). Summed up: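 Differentiated human HepaRG cells were exposed for 48 h in serum-free induction medium to eight half-log concentrations up to 100 uM in 0.5% DMSO. ABCB11 mRNA was quantified by qRT-PCR, normalized to ACTB, GAPDH and POLR2A, and fitted bidirectionally versus DMSO.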

Chain of Fatty acid synthase (Homo sapiens) (P49327 whole entry, looked up): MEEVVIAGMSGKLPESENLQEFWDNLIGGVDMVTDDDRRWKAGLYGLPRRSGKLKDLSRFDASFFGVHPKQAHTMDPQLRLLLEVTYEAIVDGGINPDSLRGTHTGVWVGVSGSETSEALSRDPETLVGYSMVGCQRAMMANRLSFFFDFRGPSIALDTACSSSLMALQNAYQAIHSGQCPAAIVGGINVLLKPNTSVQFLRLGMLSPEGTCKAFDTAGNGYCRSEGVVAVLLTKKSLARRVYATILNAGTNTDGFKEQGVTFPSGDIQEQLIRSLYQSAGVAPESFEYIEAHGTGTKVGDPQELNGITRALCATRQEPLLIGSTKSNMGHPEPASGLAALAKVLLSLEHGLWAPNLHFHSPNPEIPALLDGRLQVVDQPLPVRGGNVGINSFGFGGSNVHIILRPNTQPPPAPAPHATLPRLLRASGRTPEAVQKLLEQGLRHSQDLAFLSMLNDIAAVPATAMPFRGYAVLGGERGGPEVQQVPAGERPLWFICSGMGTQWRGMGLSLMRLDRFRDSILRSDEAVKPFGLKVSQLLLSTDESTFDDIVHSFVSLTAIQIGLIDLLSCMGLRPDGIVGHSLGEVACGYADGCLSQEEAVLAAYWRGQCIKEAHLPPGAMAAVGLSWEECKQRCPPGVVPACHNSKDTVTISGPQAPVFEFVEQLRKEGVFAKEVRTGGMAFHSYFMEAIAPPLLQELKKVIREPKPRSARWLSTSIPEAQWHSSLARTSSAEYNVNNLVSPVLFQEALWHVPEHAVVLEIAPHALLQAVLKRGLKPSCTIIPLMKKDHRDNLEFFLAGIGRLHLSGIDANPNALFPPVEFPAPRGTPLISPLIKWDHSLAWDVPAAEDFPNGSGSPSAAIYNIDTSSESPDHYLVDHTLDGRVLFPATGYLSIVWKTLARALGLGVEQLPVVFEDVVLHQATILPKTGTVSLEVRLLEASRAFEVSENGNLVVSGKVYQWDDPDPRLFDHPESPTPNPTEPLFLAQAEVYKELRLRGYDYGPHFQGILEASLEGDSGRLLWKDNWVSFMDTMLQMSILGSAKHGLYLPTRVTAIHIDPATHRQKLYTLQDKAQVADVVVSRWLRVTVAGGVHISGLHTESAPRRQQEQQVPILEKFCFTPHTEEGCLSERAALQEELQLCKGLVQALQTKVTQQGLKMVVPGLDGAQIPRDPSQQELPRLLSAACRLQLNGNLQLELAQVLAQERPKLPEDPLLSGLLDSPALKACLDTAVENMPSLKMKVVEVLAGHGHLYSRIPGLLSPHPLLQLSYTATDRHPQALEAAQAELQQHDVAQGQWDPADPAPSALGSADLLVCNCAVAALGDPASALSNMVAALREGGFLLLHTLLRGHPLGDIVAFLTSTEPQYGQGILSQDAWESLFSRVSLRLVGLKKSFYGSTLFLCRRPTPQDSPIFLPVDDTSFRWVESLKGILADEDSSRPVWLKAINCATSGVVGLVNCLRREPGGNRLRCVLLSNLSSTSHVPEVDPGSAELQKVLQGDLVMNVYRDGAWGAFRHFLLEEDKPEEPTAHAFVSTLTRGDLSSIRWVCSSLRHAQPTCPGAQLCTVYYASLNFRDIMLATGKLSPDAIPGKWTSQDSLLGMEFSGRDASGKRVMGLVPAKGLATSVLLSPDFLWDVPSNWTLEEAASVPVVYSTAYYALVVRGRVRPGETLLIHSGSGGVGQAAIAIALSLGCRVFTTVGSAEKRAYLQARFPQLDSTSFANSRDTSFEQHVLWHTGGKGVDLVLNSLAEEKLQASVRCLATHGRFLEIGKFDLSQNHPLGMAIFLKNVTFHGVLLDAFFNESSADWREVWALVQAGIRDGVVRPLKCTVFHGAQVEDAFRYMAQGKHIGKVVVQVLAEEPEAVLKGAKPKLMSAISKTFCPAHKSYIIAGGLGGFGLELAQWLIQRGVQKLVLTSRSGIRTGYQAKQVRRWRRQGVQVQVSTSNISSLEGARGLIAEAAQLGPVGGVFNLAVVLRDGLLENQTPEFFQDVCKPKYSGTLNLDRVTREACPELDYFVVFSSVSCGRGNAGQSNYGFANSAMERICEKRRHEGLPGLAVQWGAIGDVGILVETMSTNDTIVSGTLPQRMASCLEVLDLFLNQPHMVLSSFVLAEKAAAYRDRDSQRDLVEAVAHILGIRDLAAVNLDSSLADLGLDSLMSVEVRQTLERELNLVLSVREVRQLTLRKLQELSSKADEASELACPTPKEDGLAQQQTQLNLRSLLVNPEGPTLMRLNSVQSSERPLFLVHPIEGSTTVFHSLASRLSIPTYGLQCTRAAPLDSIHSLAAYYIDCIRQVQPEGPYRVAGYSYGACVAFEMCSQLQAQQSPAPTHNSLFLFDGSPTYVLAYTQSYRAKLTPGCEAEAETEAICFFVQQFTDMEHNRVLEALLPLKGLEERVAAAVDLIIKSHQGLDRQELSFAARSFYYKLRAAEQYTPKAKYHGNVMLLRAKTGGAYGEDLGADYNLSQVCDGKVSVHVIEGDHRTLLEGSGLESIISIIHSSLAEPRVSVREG
Chain of Broad substrate specificity ATP-binding cassette transporter ABCG2 (Homo sapiens) (Q9UNQ0 whole entry, looked up): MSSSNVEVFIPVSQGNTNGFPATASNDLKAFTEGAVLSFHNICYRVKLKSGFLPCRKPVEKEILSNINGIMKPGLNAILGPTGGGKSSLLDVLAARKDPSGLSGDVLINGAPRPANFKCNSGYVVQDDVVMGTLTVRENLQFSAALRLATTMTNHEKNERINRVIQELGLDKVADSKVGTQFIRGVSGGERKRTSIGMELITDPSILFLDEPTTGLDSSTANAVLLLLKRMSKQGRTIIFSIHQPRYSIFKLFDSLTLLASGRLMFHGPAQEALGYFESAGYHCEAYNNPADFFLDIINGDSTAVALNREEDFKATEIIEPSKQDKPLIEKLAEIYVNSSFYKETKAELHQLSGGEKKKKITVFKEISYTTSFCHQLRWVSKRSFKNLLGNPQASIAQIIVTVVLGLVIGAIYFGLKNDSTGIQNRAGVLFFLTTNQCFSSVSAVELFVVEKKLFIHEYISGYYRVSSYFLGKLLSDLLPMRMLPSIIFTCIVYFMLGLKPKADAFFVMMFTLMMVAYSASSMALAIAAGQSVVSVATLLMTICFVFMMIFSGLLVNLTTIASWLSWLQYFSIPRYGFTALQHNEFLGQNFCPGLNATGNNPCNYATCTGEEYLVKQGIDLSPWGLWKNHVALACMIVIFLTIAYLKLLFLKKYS

With `COC(=O)c1ccc(O)cc1`, the result in experiment [1], in experiment [2], in [3], in [4], in experiment [5] and in [6] was inactive. The outcome in experiment [7], in [8], in experiment [9], in experiment [10], in experiment [11] and in experiment [12] was inactive. Moreover, the result in experiment [13], in experiment [14], in [15], in experiment [16] and in experiment [17] was inactive.

Take `CC1(C)NC(=O)NC1=O`: the result in [1], in experiment [2], in [3], in [4], in experiment [6] and in experiment [7] was inactive. The call in experiment [8], in [9], in [10], in [11], in experiment [12] and in [13] was inactive. Moreover, the molecule was classed as inactive in experiment [14], in experiment [15], in [18], in experiment [16] and in experiment [17].

On to `Cc1ccc(C)c(O)c1C`, for which the call in [1], in experiment [2], in experiment [3], in experiment [4], in [6] and in [7] was inactive. Also, the molecule was classed as inactive in [9], in [10], in experiment [11], in [12], in experiment [13] and in experiment [14]. Besides, the molecule was classed as inactive in [15], in experiment [16] and in experiment [17]. The AC50 in experiment [8] is 68 µM (active).

For the molecule `CN1CCCC1=O`, the call in experiment [1], in experiment [2], in [3], in [4], in experiment [6] and in [7] was inactive. Moreover, the result in [9], in [10], in [11], in [12], in experiment [13] and in experiment [14] was inactive. Also, the result in [15], in experiment [19], in experiment [18], in experiment [16] and in [17] was inactive. Moreover, the concentration at half-maximal activity (AC50) in experiment [8] is 50 µM (active).

Turning to `CC1=C(/C=C/C(C)=C/C=C/C(C)=C/CO)C(C)(C)CCC1`, the call in experiment [1], in experiment [2], in experiment [3], in experiment [4], in experiment [6] and in experiment [7] was inactive. For the same molecule, the call in [9], in experiment [10], in experiment [11], in [12], in experiment [14] and in [15] was inactive. The call in [17] was inactive. Also, the AC50 was 64.1 µM (active) in experiment [8], 52.2 µM (active) in experiment [13] and 52.2 µM (active) in experiment [16].

Take `Nc1ccc2c(c1)C(=O)c1ccccc1C2=O`: the result in experiment [1], in experiment [3], in experiment [10], in [11], in experiment [13] and in [15] was inactive. Besides, in [17], the molecule was classed as inactive. The AC50 in [2] is 2.86 µM (active); in experiment [4] it was 26.8 µM (active); in experiment [6], 1.57 µM (active); in [7] it was 12 µM (active); in [8] it was 6.31 µM (active); in experiment [9], 3.31 µM (active). In addition, the AC50 in experiment [12] is 3 µM (active); in experiment [14], 9.75 µM (active); in [19] it was 4.81 µM (active); in experiment [16], 10.4 µM (active).

As to `Cc1ccccc1Cl`, the call in experiment [1], in experiment [2], in [3], in experiment [4], in experiment [5] and in experiment [6] was inactive. Also, the result in experiment [7], in experiment [10], in experiment [11], in experiment [12], in experiment [13] and in experiment [14] was inactive. Also, the call in [15], in experiment [18], in [16] and in experiment [17] was inactive. For the same molecule, the AC50 in experiment [8] is 50 µM (active).

As usually defined, the AC50 is the concentration at which the activity in the assay is half-maximal.
